Sampled rows, rich in hits. Any-hit rate of the full collection: about 3%.
TrxR1 substrate: substrates of rat thioredoxin reductase 1. O89049. purified TrxR1 substrate turnover, NADPH consumption readout. Potency, µM (titrated, usually from 114 µM), for inactives: at the top dose activity change, negative = substrate turnover. actives 0.01% (n = 390,000); also: % is scaled to controls: 0 for no effect and ±100 for the full control effect; nearly all actives have a fitted effect of over 50% in size
Target sequence (O89049 whole entry, looked up): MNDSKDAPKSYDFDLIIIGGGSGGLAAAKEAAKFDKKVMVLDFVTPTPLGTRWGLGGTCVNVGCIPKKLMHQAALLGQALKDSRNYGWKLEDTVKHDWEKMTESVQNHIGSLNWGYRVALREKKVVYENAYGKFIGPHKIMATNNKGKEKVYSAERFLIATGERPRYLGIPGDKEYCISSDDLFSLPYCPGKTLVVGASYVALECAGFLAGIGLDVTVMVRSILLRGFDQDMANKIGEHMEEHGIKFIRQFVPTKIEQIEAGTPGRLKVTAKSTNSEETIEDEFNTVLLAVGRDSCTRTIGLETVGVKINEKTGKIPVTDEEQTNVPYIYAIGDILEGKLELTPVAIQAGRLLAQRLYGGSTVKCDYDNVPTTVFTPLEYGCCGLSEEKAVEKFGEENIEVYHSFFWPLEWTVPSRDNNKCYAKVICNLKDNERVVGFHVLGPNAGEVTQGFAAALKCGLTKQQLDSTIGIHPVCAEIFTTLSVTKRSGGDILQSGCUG
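Rat TrxR1, dispensed at 90 nM, was prereduced with 400 uM NADPH (final) for 5 min at ~22 deg C, then incubated with compound 15 min before 400 uM selenite. A first-read NADPH fluorescence drop versus no-compound background flagged substrates.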
Nrf2 ARE act: activates Nrf2 signaling; AREc32 ARE-luciferase reporter (MCF7-derived line), luminescence, 24 h; actives 0.31% (n = 410,000); Potency, µM (doses to about 46.1 µM), without a hit: at the top dose activation, usual class: activators; also: % of control where 0% means no effect; nearly all actives have a fitted effect of over 65% in size
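Reporter line AREc32 (ARE-Fluc), seeded overnight in OPTI-MEM with 5% FBS; compound pin-transferred, 24 hr at 37 deg C, 5% CO2; luminescent read-out.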
GALK inhibitor: galactokinase (human) inhibition. AID 1868. actives 0.007% (n = 270,000). P51570. Potency, µM (series often up to 57.5 µM), for inactives: top-dose activity change, negative = inhibition, actives largely listed as inhibitors. Purified GALK, Kinase-Glo residual ATP luminescence; also: % is scaled to controls: 0 for no effect and ±100 for the full control effect
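Human GALK (5 nM) with 35 uM ATP and 100 uM galactose in 20 mM HEPES pH 8.0, 5 mM MgCl2, 60 mM NaCl, 1 mM DTT, 0.01% BSA. After 1 h at room temperature, leftover ATP was read by Kinase-Glo Plus luminescence.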
A549 tox-1: kills or reduces viability of A549 cells in Nrf2 counter-screen; Potency, µM (doses to about 46 µM), inactives show at the top dose activity change, negative = cytotoxicity, hits mostly inhibitors; actives 0.16% (n = 390,000); A549 ARE-Fluc cells, CellTiter-Fluor viability, 18-24 h; also: % is scaled to controls: 0 for no effect and ±100 for the full control effect
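A549 ARE_Fluc cells in 5% FBS OPTI-MEM were exposed to compounds in concentration-response for 18-24 h at 37 deg C. Viability was read by CellTiter-Fluor fluorescence (Ex 405/Em 525) after 30 min, before the luciferase read.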
Nrf2 block: blocks Nrf2 signaling; A549 ARE-Fluc reporter, luciferase luminescence, 18-24 h; Potency, µM (titrated, usually from 46 µM), without a hit: at the top dose activity change, negative = inhibition, usual class: inhibitors; actives 2.1% (n = 360,000); also: % is scaled to controls: 0 for no effect and ±100 for the full control effect; nearly all actives have a fitted effect of over 60% in size
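Concentration-response testing used A549 ARE_Fluc cells at 5000 cells/well. Following an 18-24 h compound incubation, viability was read by fluorescence (Ex 405/Em 525) and luciferase output by luminescence.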
TrxR1 inh: rat TrxR1 inhibition; recombinant rTrxR1, NADPH fluorescence consumption, selenite substrate; Potency, µM (highest dose often 114 µM), for the others: at the top dose activity change, negative = inhibition, usual class: inhibitors; actives 1% (n = 390,000); AID 588453; also: % is scaled to controls: 0 for no effect and ±100 for the full control effect; nearly all actives have a fitted effect of over 65% in size
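Rat TrxR1 (90 nM in the dispensed reagent) was pre-reduced with 400 uM NADPH for 5 min at room temperature, then incubated with compound for 15 min. After 400 uM selenite was added, NADPH fluorescence (Ex 340/Em 450 nm) was followed for 8 min.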
FLuc counter 3: firefly luciferase inhibition, Nrf2 hit validation. shares compounds with Nrf2 block. purified firefly luciferase, luminescence inhibition. Potency, µM (series often up to 57.5 µM), for the others: top-dose activity change, negative = inhibition, hits mostly inhibitors. actives 4% (n = 1,400); also: % is scaled to controls: 0 for no effect and ±100 for the full control effect; nearly all actives have a fitted effect of over 65% in size
A549 tox-2: A549 cytotoxicity, Nrf2 inhibitor counterscreen; shares compounds with Nrf2 block; A549 ARE-Fluc cells, cytotoxicity counterscreen; Potency, µM (series often up to 46.1 µM), for the others: at the highest dose activity change, negative = cytotoxicity, hits mostly inhibitors; actives 2% (n = 1,400); AID 720523;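 also: cells exposed to compounds for 18 to 24 hours; % is scaled to controls: 0 for no effect and ±100 for the full control effect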
Nrf2 ARE inh: Nrf2 inhibition confirmed, A549 ARE-luciferase. shares compounds with Nrf2 block. A549 ARE-firefly luciferase reporter, luminescence. Potency, µM (top dose mostly 46.1 µM), without a hit: at the top dose activity change, negative = inhibition, actives largely listed as inhibitors. actives 74% (n = 1,400); also: % is scaled to controls: 0 for no effect and ±100 for the full control effect; nearly all actives have a fitted effect of over 65% in size
The depositor's hits bear a star; ? = inconclusive; · = no result given; [ ] = dose if it differs, or a comment. Calls follow the shape of the dose curve; as a rule, active = well fitted curve in the direction sought with a large enough effect; inconclusive = small, poorly fitted or top-dose-only effect, or another doubt; inactive = no such curve, though single readings can be large; an effect the other way counts as inactive or inconclusive. Potency is read from the fitted curve at half-maximal effect.

SMILES	TrxR1 substrate	Nrf2 ARE act	GALK inhibitor	A549 tox-1	Nrf2 block	TrxR1 inh	FLuc counter 3	A549 tox-2	Nrf2 ARE inh
CC(C)Cn1c(=O)c2ccccc2n2c(CCC(=O)N3CCN(c4ccccc4)CC3)nnc12	1%	0%	·	-10%	-18%	9%	·	·	·
O=C(CSc1nnc(NC(=O)C2CC2)s1)NCc1ccc(F)cc1	-5%	0%	8%	-2%	-23%	6%	·	·	·
COc1ccc(N2CCN(c3ncnc4onc(C)c34)CC2)cc1	-3%	-1%	·	5%	9.2µM*	16%	3%	-2%	7.3µM*
Cc1sc2ncnc(NC3CCN(Cc4ccccc4)CC3)c2c1C	4%[57.1 µM]	3%	1%	?	4.6µM*	9%[57.1 µM]	2%	-14%	5.8µM*
O=C(Nc1nnc(-c2ccccc2Cl)o1)c1ccc(S(=O)(=O)N2CCCCCC2)cc1	2%[11.4 µM]	-2%	-4%	-15%	?	-44%[57.1 µM]	-9%	?	21µM*
C[n+]1c(/C=C/c2ccc(F)cc2)ccc2ccccc21	-13%	·	·	·	·	?	?	-21%	8.2µM*
CC(C)C[C@H](N)c1cn([C@@H](CCCCN)C(=O)N2CCNCC2)nn1	7%[57.1 µM]	-3%	0%	?	1µM*	8%[57.1 µM]	0%	1%	?
Cc1ccnc2c1ccc1cccnc12	5%[57.1 µM]	18%	·	?	?	0%[57.1 µM]	-17%	?	·
O=C(CSC1=NCCS1)Nc1ccnc2ccccc12	-12%	11%	-3%	-15%	5.2µM*	21%	-2%	-11%	7.3µM*
O=S(=O)(c1ccccc1)N1CCC(O)(CSc2ccc(Cl)cc2)CC1	-2%	0%	0%	-9%	9.2µM*	10%	3%	-4%	·
Cc1ccc(NS(=O)(=O)c2ccc(C(=O)N3CCN(c4ncccn4)CC3)cc2)cc1	17%[57.1 µM]	1%	3%	?	5.8µM*	24%[57.1 µM]	-1%	-4%	8.2µM*
COc1cc(C2CC(=O)c3c([nH]c(C(=O)OC4CCCC4)c3C)C2)cc(OC)c1OC (configuration not stated)	1%	-2%	·	?	5.8µM*	15%	-15%	?	12µM*
O=C(c1ccc(S(=O)(=O)NCc2ccco2)cc1)N1CCCC1	-2%[57.1 µM]	0%	5%	1%	-5%	0%[57.1 µM]	·	·	·
Nc1c(S(=O)(=O)c2ccccc2)c2nc3ccccc3nc2n1/N=C/c1ccco1	35%[57.1 µM]	0%	-1%	-19%	5.8µM*	?	?	-25%	2.1µM*
CCN1/C(=C\c2ccc3cc(C)ccc3[n+]2CC)Sc2cc(C)c(C)cc21	-4%	-1%	-1%	?	8.2µM*	23%	-7%	?	1.8µM*
COc1ccc(C2Nc3ccccc3C(=O)N2Cc2ccccc2C)cc1COc1ccc(NC(C)=O)cc1 (configuration not stated)	·	·	·	-9%	?	·	·	·	·
O=C(NNc1ccccn1)C(c1ccccc1)c1ccccc1	-2%[57.1 µM]	-1%	-2%	-8%	-8%	10%[57.1 µM]	·	·	·
O=C(CCN1C(=O)/C(=C\c2ccco2)SC1=S)Nc1ccc(C(=O)O)c(O)c1	-5%	7%	0%	?	6%	40µM*	·	·	·
COc1ccc(-c2nc(CSCC(=O)N3CCN(c4ccccc4)CC3)c(C)o2)cc1	-9%	-1%	·	?	2.6µM*	-5%	-17%	-22%	?
CC1CCCN(S(=O)(=O)c2ccc(C(=O)Nc3ccccc3-c3nc4ccccc4[nH]3)cc2)C1 (configuration not stated)	11%	0%	0%	2%	4%	13%	·	·	·
CC(=O)C1(O)CCC2C3CC(C)C4=CC(=O)C=CC4(C)C3(F)C(O)CC21C (configuration not stated)	4%[57.1 µM]	0%	·	-6%	0.033µM*	4%[11.4 µM]	2%	-1%	0.065µM*
CCOc1ccc(C(=O)Nc2ccc(S(=O)(=O)N(Cc3ccccc3)c3ccccc3)cc2)cc1	-2%	-1%	·	-10%	2.1µM*	16%	-1%	-1%	1.6µM*
CC(=O)C[C@H]1c2cc(F)cc(F)c2S(=O)(=O)N1C1CCN(Cc2ccccc2)CC1	2%	·	·	·	·	2%	·	·	·
CC(C)(O)C#Cc1ccc([C@@H]2C[C@H]3CN(c4ccccc4)C(=O)[C@]34CCCN24)s1	-10%	-1%	1%	-8%	?	?	·	·	·
CCOCCCNC(=O)c1[nH]c2cc(OC)ccc2c1Sc1ccccc1	-5%	0%	·	-24%	26µM*	15%	·	·	·
Cc1cc2oc(=O)cc(CSc3nnc(-c4cccs4)o3)c2cc1C(C)C	9%[57.1 µM]	0%	-3%	?	8.2µM*	-11%	-2%	-2%	?
O=[N+]([O-])c1ccc(C[n+]2ccc(Cc3ccccc3)cc2)cc1	-6%	0%	1%	1%	?	-15%	·	·	·
O=C(Nc1ccccc1C(=O)N/N=C/c1ccco1)c1ccc(Cl)cc1	-1%	?	0%	19%	2%	22%	·	·	·
C/C(=N\NC(=O)c1ccc(F)cc1)c1ccccn1	3%	1%	·	?	?	14%	·	·	·
Cc1ccc(-c2c[n+]3c(n2-c2ccccc2)CCC3)cc1	6%[57.1 µM]	2%	-2%	-10%	6.5µM*	13%[57.1 µM]	2%	-5%	13µM*
